# PubChem BioAssay AID1159580 (chemical genetic matrix, 2015)
# In all, about 5,500 compounds went through this assay and about 2,000 (36%) were called active. Inconclusive results (about 18%) are left out. The list shows a part of the results. Unmarked numbers belong to inactive results. Rule as the data show it: active = normalized growth mostly below about 0.91 (no sharp cut-off); inconclusive = no clear call, values can overlap the other calls; inactive = mostly above about 0.92.
# Experiment: chemical genetic growth profiling, strain panel (AID 1159580);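 also: tested at 20 µM; growth read once vehicle control cultures reached saturation at 30 °C; 1 = growth at the plate median or of vehicle wells; lower values mean less growth of the strain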
# Conditions: growth OD
# [1] = S. cerevisiae deletion strains, locus YAL013W, strain DEP1, hits give low values
# [2] = S. cerevisiae deletion strains, locus YBR229C, strain ROT2, hits give low values
# [3] = S. cerevisiae deletion strains, locus YCL061C, strain MRC1, hits give low values
# [4] = S. cerevisiae deletion strains, locus YDL101C, strain DUN1, hits give low values
# [5] = S. cerevisiae deletion strains, locus YDL134C, strain PPH21, hits give low values
# [6] = S. cerevisiae deletion strains, locus YDR150W, strain NUM1, hits give low values
# [7] = S. cerevisiae deletion strains, locus YEL061C, strain CIN8, hits give low values
# [8] = S. cerevisiae deletion strains, locus YGR078C, strain PAC10, hits give low values
# [9] = S. cerevisiae deletion strains, locus YHR030C, strain SLT2, hits give low values
# [10] = S. cerevisiae deletion strains, locus YHR087W, strain rtc3, hits give low values
# [11] = S. cerevisiae deletion strains, locus YJL187C, strain SWE1, hits give low values
# [12] = S. cerevisiae deletion strains, locus YJR043C, strain POL32, hits give low values
# [13] = S. cerevisiae deletion strains, locus YJR075W, strain HOC1, hits give low values
# [14] = S. cerevisiae deletion strains, locus YKL190W, strain CNB1, hits give low values
# [15] = S. cerevisiae deletion strains, locus YLR039C, strain RIC1, hits give low values
# [16] = S. cerevisiae deletion strains, locus YLR058C, strain SHM2 (second series), hits give low values
# [17] = S. cerevisiae deletion strains, locus YLR085C, strain ARP6, hits give low values
# [18] = S. cerevisiae deletion strains, locus YLR262C, strain YPT6, hits give low values
# [19] = S. cerevisiae deletion strains, locus YML094W, strain GIM5, hits give low values
# [20] = S. cerevisiae deletion strains, locus YMR219W, strain ESC1, hits give low values
# [21] = S. cerevisiae deletion strains, locus YMR263W, strain SAP30, hits give low values
# [22] = S. cerevisiae deletion strains, locus YMR307W, strain GAS1, hits give low values
# [23] = S. cerevisiae deletion strains, locus YNL153C, strain GIM3, hits give low values
# [24] = S. cerevisiae deletion strains, locus YNL298W, strain CLA4 (second series), hits give low values
# [25] = S. cerevisiae deletion strains, locus YNL322C, strain KRE1, hits give low values
# [26] = S. cerevisiae deletion strains, locus YNR030W, strain Alg12, hits give low values
# [27] = S. cerevisiae deletion strains, locus YOL006C, strain TOP1, hits give low values
# [28] = S. cerevisiae deletion strains, locus YPL055C, strain LGE1, hits give low values
# [29] = S. cerevisiae deletion strains, locus YPL241C, strain CIN2, hits give low values
# [30] = S. cerevisiae deletion strains, locus YPR135W, strain CTF4, hits give low values
# [31] = S. cerevisiae strains, strain wild type, hits give low values
structure (smiles),measurement,setting,value
N#Cc1ccc(-c2csc(-c3ccc(Oc4ccc(C(F)(F)F)cn4)cc3)n2)cc1,normalized growth,[1],0.98
same,normalized growth,[2],1
same,normalized growth,[3],1.01
same,normalized growth,[4],1.03
same,normalized growth,[5],0.986
same,normalized growth,[6],1.01
same,normalized growth,[7],1.01
same,normalized growth,[8],0.996
same,normalized growth,[9],1.03
same,normalized growth,[10],0.984
same,normalized growth,[11],1
same,normalized growth,[12],1.01
same,normalized growth,[13],1.03
same,normalized growth,[14],1.01
same,normalized growth,[15],0.974
same,normalized growth,[16],1
same,normalized growth,[17],1.14
same,normalized growth,[18],0.974
same,normalized growth,[19],0.99
same,normalized growth,[20],1
same,normalized growth,[21],1.03
same,normalized growth,[22],1.32
same,normalized growth,[23],1.02
same,normalized growth,[24],1
same,normalized growth,[25],0.994
same,normalized growth,[26],1
same,normalized growth,[27],1.05
same,normalized growth,[28],0.998
same,normalized growth,[29],1.33 [resistant] (active)
same,normalized growth,[30],0.88
same,normalized growth,[31],0.99
Cc1ccc(-c2csc(-c3ccc(Oc4ccc(C(F)(F)F)cn4)cc3)n2)c(C)c1,normalized growth,[1],0.995
same,normalized growth,[2],1
same,normalized growth,[3],1.02
same,normalized growth,[4],1.03
same,normalized growth,[5],0.992
same,normalized growth,[6],1.01
same,normalized growth,[7],1
same,normalized growth,[8],1.01
same,normalized growth,"S. cerevisiae deletion strains, locus YGR229C, strain SMI1, hits give low values",0.996
same,normalized growth,[9],1.06
same,normalized growth,[10],0.995
same,normalized growth,[12],1.01
same,normalized growth,[13],1.03
same,normalized growth,[14],0.993
same,normalized growth,[15],1.03
same,normalized growth,[16],1
same,normalized growth,[17],1.17
same,normalized growth,[18],0.996
same,normalized growth,[19],1
same,normalized growth,[20],0.998
same,normalized growth,[21],1.03
same,normalized growth,[22],1.24
same,normalized growth,[23],1.02
same,normalized growth,[24],1
same,normalized growth,[25],1
same,normalized growth,[26],1
same,normalized growth,[28],1.01
same,normalized growth,[29],1.03
same,normalized growth,[30],0.966
same,normalized growth,[31],0.988
C/C(=N/NC(=S)Nc1ccc(C(C)C)cc1)c1ccco1,normalized growth,[1],0.906 (active)
same,normalized growth,[2],0.859 (active)
same,normalized growth,[3],0.909 (active)
same,normalized growth,[4],0.905
same,normalized growth,[5],0.629 (active)
same,normalized growth,[6],0.805
same,normalized growth,[7],0.433 (active)
same,normalized growth,[8],0.864 (active)
same,normalized growth,[9],0.242 (active)
same,normalized growth,[10],0.817 (active)
same,normalized growth,[11],0.866 (active)
same,normalized growth,[12],0.937
same,normalized growth,[13],0.879 (active)
same,normalized growth,[14],0.583 (active)
same,normalized growth,[15],0.487 (active)
same,normalized growth,[16],0.967
same,normalized growth,[17],0.158 (active)
same,normalized growth,[18],0.617 (active)
same,normalized growth,[19],0.687 (active)
same,normalized growth,[20],0.93 (active)
same,normalized growth,[21],0.892 (active)
same,normalized growth,[22],0.376 (active)
same,normalized growth,[23],0.875 (active)
same,normalized growth,[24],0.437 (active)
same,normalized growth,[25],0.991
same,normalized growth,[26],0.609 (active)
same,normalized growth,[27],0.17 (active)
same,normalized growth,[28],0.847
same,normalized growth,[29],0.516 (active)
same,normalized growth,[30],0.398 (active)
same,normalized growth,[31],0.741 (active)
O/N=C(/c1ccc(Cl)cc1)c1cc2ccccc2o1,normalized growth,"S. cerevisiae deletion strains, locus YAR019C, strain CDC15, hits give low values",0.936
same,normalized growth,"S. cerevisiae deletion strains, locus YBL105C, strain PKC1, hits give low values",0.946
same,normalized growth,"S. cerevisiae deletion strains, locus YBR135W, strain CKS1, hits give low values",0.939
same,normalized growth,"S. cerevisiae deletion strains, locus YBR136W, strain MEC1, hits give low values",0.945
same,normalized growth,"S. cerevisiae deletion strains, locus YBR160W, strain CDC28, hits give low values",0.957
same,normalized growth,"S. cerevisiae deletion strains, locus YDL017W, strain CDC7, hits give low values",0.946
same,normalized growth,"S. cerevisiae deletion strains, locus YDL028C, strain MPS1, hits give low values",0.948
same,normalized growth,[4],0.964
same,normalized growth,"S. cerevisiae deletion strains, locus YDL108W, strain KIN28, hits give low values",0.943
same,normalized growth,"S. cerevisiae deletion strains, locus YDL132W, strain cdc53, hits give low values",0.962
same,normalized growth,"S. cerevisiae deletion strains, locus YDL214C, strain PRR2, hits give low values",0.887
same,normalized growth,"S. cerevisiae deletion strains, locus YDR052C, strain DBF4, hits give low values",0.93
same,normalized growth,"S. cerevisiae deletion strains, locus YDR054C, strain cdc34, hits give low values",0.947
same,normalized growth,"S. cerevisiae deletion strains, locus YDR226W, strain ADK1, hits give low values",0.916
same,normalized growth,"S. cerevisiae deletion strains, locus YDR477W, strain SNF1, hits give low values",0.847
same,normalized growth,"S. cerevisiae deletion strains, locus YER123W, strain YCK3, hits give low values",0.883
same,normalized growth,"S. cerevisiae deletion strains, locus YER133W, strain GLC7, hits give low values",0.813
same,normalized growth,"S. cerevisiae deletion strains, locus YFL009W, strain cdc4, hits give low values",0.963
same,normalized growth,"S. cerevisiae deletion strains, locus YFL029C, strain CAK1, hits give low values",0.94
same,normalized growth,"S. cerevisiae deletion strains, locus YFR003C, strain YPI1, hits give low values",0.943
same,normalized growth,"S. cerevisiae deletion strains, locus YFR019W, strain FAB1, hits give low values",0.904
same,normalized growth,"S. cerevisiae deletion strains, locus YFR028C, strain CDC14, hits give low values",0.956
same,normalized growth,"S. cerevisiae deletion strains, locus YGR040W, strain KSS1, hits give low values",0.852
same,normalized growth,"S. cerevisiae deletion strains, locus YGR052W, strain FMP48, hits give low values",0.789
same,normalized growth,"S. cerevisiae deletion strains, locus YGR092W, strain DBF2, hits give low values",0.748
same,normalized growth,[9],0.526 (active)
same,normalized growth,"S. cerevisiae deletion strains, locus YHR079C, strain IRE1, hits give low values",0.851
same,normalized growth,"S. cerevisiae deletion strains, locus YHR082C, strain KSP1, hits give low values",0.877
same,normalized growth,"S. cerevisiae deletion strains, locus YHR205W, strain SCH9, hits give low values",0.675
same,normalized growth,"S. cerevisiae deletion strains, locus YIL147C, strain SLN1, hits give low values",0.943
same,normalized growth,"S. cerevisiae deletion strains, locus YJL095W, strain BCK1, hits give low values",0.403 (active)
same,normalized growth,"S. cerevisiae deletion strains, locus YJL128C, strain PBS2, hits give low values",0.893
same,normalized growth,"S. cerevisiae deletion strains, locus YJL157C, strain FAR1, hits give low values",0.872
same,normalized growth,"S. cerevisiae deletion strains, locus YJR016C, strain ILV3, hits give low values",0.941
same,normalized growth,"S. cerevisiae deletion strains, locus YJR066W, strain TOR1 (second series), hits give low values",0.848
same,normalized growth,"S. cerevisiae deletion strains, locus YJR066W, strain TOR1, hits give low values",0.797
same,normalized growth,"S. cerevisiae deletion strains, locus YKL048C, strain ELM1, hits give low values",0.923
same,normalized growth,"S. cerevisiae deletion strains, locus YKL067W, strain YNK1, hits give low values",0.893
same,normalized growth,"S. cerevisiae deletion strains, locus YKL101W, strain HSL1, hits give low values",0.916
same,normalized growth,"S. cerevisiae deletion strains, locus YKL193C, strain SDS22, hits give low values",0.93
same,normalized growth,"S. cerevisiae deletion strains, locus YKL203C, strain TOR2, hits give low values",0.622 (active)
same,normalized growth,"S. cerevisiae deletion strains, locus YLR113W, strain HOG1, hits give low values",0.915
same,normalized growth,"S. cerevisiae deletion strains, locus YLR133W, strain CKI1, hits give low values",0.863
same,normalized growth,"S. cerevisiae deletion strains, locus YLR403W, strain SFP1, hits give low values",0.614 (active)
same,normalized growth,"S. cerevisiae deletion strains, locus YML070W, strain DAK1, hits give low values",0.868
same,normalized growth,"S. cerevisiae deletion strains, locus YMR001C, strain CDC5, hits give low values",0.936
same,normalized growth,"S. cerevisiae deletion strains, locus YMR205C, strain PFK2 (second series), hits give low values",0.862
same,normalized growth,"S. cerevisiae deletion strains, locus YMR277W, strain FCP1, hits give low values",0.933
same,normalized growth,"S. cerevisiae deletion strains, locus YNL006W, strain LST8, hits give low values",0.945
same,normalized growth,"S. cerevisiae deletion strains, locus YNL020C, strain ARK1, hits give low values",0.82
same,normalized growth,"S. cerevisiae deletion strains, locus YNL161W, strain CBK1, hits give low values",0.942
same,normalized growth,"S. cerevisiae deletion strains, locus YNL183C, strain NPR1, hits give low values",0.784
same,normalized growth,"S. cerevisiae deletion strains, locus YNL207W, strain RIO2, hits give low values",0.935
same,normalized growth,"S. cerevisiae deletion strains, locus YNL222W, strain SSU72, hits give low values",0.947
same,normalized growth,"S. cerevisiae deletion strains, locus YNL307C, strain MCK1 (second series), hits give low values",0.902
same,normalized growth,"S. cerevisiae deletion strains, locus YOL078W, strain AVO1, hits give low values",0.937
same,normalized growth,"S. cerevisiae deletion strains, locus YOL136C, strain PFK27, hits give low values",0.865
same,normalized growth,"S. cerevisiae deletion strains, locus YOR061W, strain CKA2, hits give low values",0.87
same,normalized growth,"S. cerevisiae deletion strains, locus YOR119C, strain RIO1, hits give low values",0.848
same,normalized growth,"S. cerevisiae deletion strains, locus YOR231W, strain MKK1, hits give low values",0.964
same,normalized growth,"S. cerevisiae deletion strains, locus YOR329C, strain SCD5, hits give low values",0.946
same,normalized growth,"S. cerevisiae deletion strains, locus YPL031C, strain PHO85, hits give low values",0.84
same,normalized growth,"S. cerevisiae deletion strains, locus YPL153C, strain RAD53, hits give low values",0.841
same,normalized growth,"S. cerevisiae deletion strains, locus YPL204W, strain HRR25, hits give low values",0.807
same,normalized growth,"S. cerevisiae deletion strains, locus YPL209C, strain IPL1, hits give low values",0.941
same,normalized growth,"S. cerevisiae deletion strains, locus YPL256C, strain CLN2, hits give low values",0.917
same,normalized growth,"S. cerevisiae deletion strains, locus YPR025C, strain CCL1, hits give low values",0.948
same,normalized growth,"S. cerevisiae deletion strains, locus YPR106W, strain ISR1, hits give low values",0.946
same,normalized growth,"S. cerevisiae deletion strains, locus YPR111W, strain DBF20, hits give low values",0.951
same,normalized growth,"S. cerevisiae deletion strains, strain NNK1, hits give low values",0.946
same,normalized growth,"S. cerevisiae deletion strains, strain TSCII, hits give low values",0.939
